KB-3-1 tox = kills parental KB-3-1 adenocarcinoma cells; KB-3-1 viability, CellTiter-Glo ATP luminescence, 72 h; Potency, µM (highest dose often 46.1 µM), most hits filed as cytotoxic; 400,000 compounds, 1.4% hits; AID 1347075; further: nearly all actives have a fitted effect of over 60% in size
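Cytotoxicity measured as CellTiter-Glo luminescence after 72 h at 37 C. Compound titrations were pinned onto drug-naive KB-3-1 parental adenocarcinoma cells grown in DMEM with 10% FBS, and normalized data fitted to concentration-response curves.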
S-ASM inh = human S-ASM enzyme inhibition; 340,000 compounds, 0.006% hits; AID 504937; placental ASM, HMU-PC fluorogenic substrate, 60 min; Potency, µM (highest dose often 57.5 µM), usual class: inhibitors; P17405
Target sequence (P17405 47-631 limits assumed): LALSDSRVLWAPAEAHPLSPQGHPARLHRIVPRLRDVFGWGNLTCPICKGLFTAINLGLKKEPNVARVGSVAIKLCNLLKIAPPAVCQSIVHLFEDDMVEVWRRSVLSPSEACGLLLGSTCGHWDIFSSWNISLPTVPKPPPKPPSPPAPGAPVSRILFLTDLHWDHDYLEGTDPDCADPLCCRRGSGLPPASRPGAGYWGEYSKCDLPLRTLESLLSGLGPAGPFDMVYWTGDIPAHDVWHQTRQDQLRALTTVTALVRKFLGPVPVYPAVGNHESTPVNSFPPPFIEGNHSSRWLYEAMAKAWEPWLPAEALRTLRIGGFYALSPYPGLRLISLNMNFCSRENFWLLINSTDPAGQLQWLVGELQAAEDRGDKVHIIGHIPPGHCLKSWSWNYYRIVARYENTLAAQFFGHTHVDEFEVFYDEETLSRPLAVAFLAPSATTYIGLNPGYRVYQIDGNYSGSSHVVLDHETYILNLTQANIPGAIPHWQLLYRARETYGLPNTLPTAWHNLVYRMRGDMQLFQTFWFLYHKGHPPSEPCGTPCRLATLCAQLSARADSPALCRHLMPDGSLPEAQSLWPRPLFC
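HMU-PC0 cleavage (9 uM final) by human placental ASM, 60 min at 37 °C following 10 min compound exposure at RT; stopped at pH 10, fluorescence Ex 386/Em 447 nm.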
KB-V1 MDR tox = kills drug-selected multidrug resistant KB-V1 cells. AID 1347076. 400,000 compounds, 3.4% hits. Potency, µM (top dose mostly 46.1 µM), most hits filed as cytotoxic. KB-V1 MDR cells viability, CellTiter-Glo, 72 h; further: nearly all actives have a fitted effect of over 60% in size
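Cells of the MDR subline KB-V1 are plated, dosed with compound at multiple concentrations, and incubated 72 h at 37 degrees C; CellTiter-Glo is then added and luminescence read after 10 min.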
MCF10A rereplic = DNA re-replication induction in MCF 10a cells; 350,000 compounds, 2.9% hits; MCF 10A DNA re-replication, Hoechst nuclear intensity, 48 h; Potency, µM (top dose mostly 46.1 µM), most hits filed as activators; further: nearly all actives have a fitted effect of over 50% in size
Giardia killer = kills Giardia lamblia; 340,000 compounds, 0.15% hits; Giardia lamblia trophozoite viability; AID 540267; activity change, % at 7.66 µM, hits read low; in the data active means activity change below about -80%; inconclusive means between about -30% and that limit;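 further: parasites exposed to compound for two days anaerobically before the ATP read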
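Giardia trophozoites, 100 cells per well, were exposed to compounds for 48 hrs at 37 deg C under anaerobic conditions; viability was then read as ATP content by bioluminescence after 15-30 min at room temperature.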
SW480 rerep = inducers of DNA re-replication in SW480 colon cancer cells | SW480 DNA re-replication, Hoechst DNA content imaging, 48 h | Potency, µM (top dose mostly 46.1 µM), hits mostly activators | 340,000 compounds, 1.8% hits | AID 624297; further: nearly all actives have a fitted effect of over 55% in size
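Quantitative HTS format with DMSO vehicle controls; 48 hr drug incubation at 37 C, then 40 min Hoechst staining and scanning imager measurement at 405 nm excitation.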
Each line names hits and unclear results; the compound was inactive in the other large screens; ! = not confirmed by another sample. A selection: hits, their analogues and other compounds. The true share with any hit is near 6.9%. Unless noted, the call rests on the fitted dose curve; in most records, active means well fitted curve in the direction sought with a large enough effect; inconclusive means small, poorly fitted or top-dose-only effect, or another doubt; inactive means no such curve, though single readings can be large; an effect the other way counts as inactive or inconclusive.

CCCCOc1ccc(C(=O)C(CN2CCOCC2)c2ccccc2)cc1 (configuration not stated)	KB-3-1 tox inconclusive, KB-V1 MDR tox inconclusive, MCF10A rereplic inconclusive, SW480 rerep 15µM
O=C(c1ccccc1)c1cc([N+](=O)[O-])ccc1N1CCOCC1	KB-3-1 tox 1.2µM, KB-V1 MDR tox 1.2µM, MCF10A rereplic inconclusive, SW480 rerep inconclusive
COc1cccc(Nc2c3c(nc4c(-c5ccccc5)c(C)nn24)CCC3)c1	KB-3-1 tox inconclusive, KB-V1 MDR tox 18.4µM, MCF10A rereplic 20.6µM, SW480 rerep inconclusive
O=C(COc1ccc(Cl)cc1Cl)NCc1ccncc1	KB-V1 MDR tox 18µM
O=C(CO/N=C/c1ccccc1O)N1CCc2ccccc21	KB-V1 MDR tox 13µM
CCOC(=O)c1ccc(NC(=O)c2sc3nc(N4CCOCC4)c4c(c3c2N)CCCC4)cc1	MCF10A rereplic 2.1µM, SW480 rerep inconclusive
CCNC(=S)N(CCc1ccc(S(N)(=O)=O)cc1)C1CC(=O)N(c2ccccc2)C1=O (configuration not stated)	KB-3-1 tox inconclusive, SW480 rerep inconclusive
Cc1cc(C(=O)NNc2ccc(C)c(C)c2)no1	KB-3-1 tox inconclusive, KB-V1 MDR tox inconclusive, MCF10A rereplic 16µM, SW480 rerep inconclusive
CCn1c(SCC(=O)c2ccccc2)nc2sc3c(c2c1=O)CCN(C)C3	none
COc1ccc(CNC(=O)C2CC(c3ccccc3C(F)(F)F)=NO2)cc1 (configuration not stated)	none
Cc1cccc(N(CC(=O)NCc2ccccc2)C(=O)Cn2nnc(-c3ccc(C)o3)n2)c1	KB-V1 MDR tox 2.91µM
O=c1[nH]c2cc([N+](=O)[O-])cc(Cl)c2c2ccccc12	KB-V1 MDR tox 11.6µM (no result: S-ASM inh, MCF10A rereplic, Giardia killer, SW480 rerep)
CCOc1ccc(NC(=O)C2CCC(CNS(=O)(=O)c3ccc4c(c3)CCCC(=O)N4)CC2)cc1 (configuration not stated)	KB-V1 MDR tox inconclusive (no result: S-ASM inh, MCF10A rereplic, Giardia killer, SW480 rerep)
CCN1CCCc2cc(CN(CCN3CCOCC3)C(=S)Nc3cccc(C)c3)ccc21	KB-3-1 tox inconclusive
O=S(c1cc(Cl)cc(Cl)c1O)c1cc(Cl)cc(Cl)c1O	KB-3-1 tox inconclusive, KB-V1 MDR tox inconclusive, MCF10A rereplic 13.3µM (no result: S-ASM inh, Giardia killer)
Cc1ccc(S(=O)(=O)CCC(=O)Nc2nnc(-c3cccs3)o2)cc1	MCF10A rereplic inconclusive, SW480 rerep inconclusive
CCOc1ccc(NC(=O)N2CC=C(c3c[nH]c4ccccc34)CC2)cc1	KB-3-1 tox 23.1µM, KB-V1 MDR tox inconclusive (no result: S-ASM inh, MCF10A rereplic, Giardia killer, SW480 rerep)
NC(N)=NS(=O)(=O)c1ccc(N/C=C/C(=O)c2ccc(Cl)c(Cl)c2)cc1	MCF10A rereplic inconclusive, SW480 rerep 15µM
Cc1ccc(NC(=O)Cn2nnc(C(=O)NCCc3ccccc3)c2N)cc1	KB-V1 MDR tox inconclusive (no result: S-ASM inh, MCF10A rereplic, Giardia killer, SW480 rerep)
CCCCNC(=O)CNC(=S)N(Cc1ccccc1)Cc1cccs1	KB-V1 MDR tox inconclusive
Cc1cc(C)c(NC(=O)C2CC(=O)N(Cc3ccccc3)C2)c(C)c1 (configuration not stated)	SW480 rerep 16.4µM
COC(=O)c1ccc(C(C(=O)NC2CCCCC2)N(CCc2ccccc2)C(=O)Cc2cccs2)cc1 (configuration not stated)	none
N#Cc1ccccc1/C=N/Nc1nc(-c2ccccc2)c2cc(Cl)ccc2n1	KB-V1 MDR tox inconclusive
Cc1ccc(C(=O)Nc2nc(-c3ccccn3)cs2)cc1S(=O)(=O)N1CCOCC1	KB-V1 MDR tox inconclusive, MCF10A rereplic 21µM, SW480 rerep inconclusive
N/C(=N\OC(=O)c1ccc2ccccc2c1)c1ccccn1	KB-V1 MDR tox inconclusive, SW480 rerep inconclusive
Cc1ccc(-c2nnn(CC(=O)N(CC(=O)NCc3ccccc3)c3cccc(C)c3C)n2)o1	none
COC(=O)c1ccc(OC)c(CN2C(=O)N(c3ccc(C(C)=O)cc3)S(=O)(=O)c3ccccc32)c1	none (no result: S-ASM inh, MCF10A rereplic, Giardia killer, SW480 rerep)
O=S(=O)(Nc1cccnc1)c1cccc2ccccc12	none (no result: KB-3-1 tox, S-ASM inh, KB-V1 MDR tox, MCF10A rereplic, SW480 rerep)
CCOC(=O)N1CCC2(CC1)C(C#N)=C(N)Oc1c2sc2nc(C)cc(C)c12	MCF10A rereplic 7.3µM, SW480 rerep inconclusive
CC(C)=CCC/C(C)=C/C=C/C(C)=C/C=C/C(C)=C/C=C/C=C(C)/C=C/C=C(C)/C=C/C=C(\C)CCC=C(C)C	MCF10A rereplic inconclusive, SW480 rerep 19µM (no result: KB-3-1 tox, S-ASM inh, KB-V1 MDR tox, Giardia killer)
COC(=O)c1ccc(N2C(c3cc(OC)cc(OC)c3)=Cc3ccc(-c4ccc(C(N)=O)cc4)cc3C2CC(=O)C2CC2)cc1 (configuration not stated)	KB-3-1 tox inconclusive (no result: S-ASM inh, MCF10A rereplic, Giardia killer, SW480 rerep)
Cc1ccc(N2CCN(C(=O)c3noc4c3COc3ccc(C)cc3-4)CC2)c(C)c1	KB-V1 MDR tox inconclusive (no result: S-ASM inh, MCF10A rereplic, Giardia killer, SW480 rerep)
N#C/C(=C\c1ccc(Sc2ccccc2)o1)c1nc2ccccc2[nH]1	none
Nc1nc(N2CCN(C(=O)c3ccco3)CC2)nc2ccccc12	none
Cc1ccc(NC(=O)c2ccc([N+](=O)[O-])o2)c(C)c1	KB-3-1 tox inconclusive, KB-V1 MDR tox inconclusive, MCF10A rereplic inconclusive, Giardia killer -90, SW480 rerep inconclusive
O=S(=O)(Nc1nc2ccccc2nc1Cl)c1cccc(C(F)(F)F)c1	MCF10A rereplic 16µM
CCOCCCNC(=S)N1CCCN(c2nc3cc(C)ccc3cc2C#N)CC1	none
CCc1ccc(OCC(=O)Nc2cccc3c2CCCC3)cc1	SW480 rerep 7.31µM
COc1ccccc1C(C)NCC(=O)c1c(C)[nH]c2ccccc12 (configuration not stated)	none (no result: S-ASM inh, MCF10A rereplic, Giardia killer, SW480 rerep)
CC1(C(=O)NCc2cccc(Cl)c2)Cc2c(-c3ccccc3)ccnc2O1 (configuration not stated)	none (no result: S-ASM inh, MCF10A rereplic, Giardia killer, SW480 rerep)
O=C1C=C(Nc2cccc3cccnc23)c2ccccc2C1=O	KB-3-1 tox 5.8µM, KB-V1 MDR tox 5.8µM, MCF10A rereplic 3.66µM, SW480 rerep 7.31µM
Cc1cccc(N2C(=O)N(Cc3ccc(C(C)(C)C)cc3)c3ccccc3S2(=O)=O)c1	KB-V1 MDR tox inconclusive (no result: S-ASM inh, MCF10A rereplic, Giardia killer, SW480 rerep)
O=C(NCCOc1ccccc1)c1ccc2c(c1)OCO2	none
O=C(COc1ccc2ccccc2c1)N[C@@H](C(=O)O)c1ccc(O)cc1	none
OCCOC[C@H]1O[C@H](OCCO)[C@H](OCCO)[C@@H](OCCO)[C@@H]1OCCO (tested in a mixture with another compound)	none (no result: KB-3-1 tox, S-ASM inh, KB-V1 MDR tox, Giardia killer)
Cc1ccc2[nH]c(=O)c(CN(CCc3ccccc3)Cc3nnnn3CC3CCCO3)cc2c1 (configuration not stated)	KB-V1 MDR tox 15µM
CCNC(=O)c1c(O)c2ccccc2[nH]c1=O	MCF10A rereplic 6.5µM
O=C1CC(N(CCc2ccccc2)C(=S)Nc2ccccc2)C(=O)N1c1ccccc1 (configuration not stated)	KB-V1 MDR tox 16.4µM, MCF10A rereplic inconclusive, SW480 rerep inconclusive
